In PubChem BioAssay (NCATS):
Records with an inconclusive call do not appear. Unmarked numbers belong to inactive results. The source made the active and inactive calls. The call rests on the fitted dose curve.

molecular target: Nucleoprotein (Lymphocytic choriomeningitis virus (strain Armstrong)) (UniProt P09992); test: qHTS for Inhibitors of the Functional Ribonucleoprotein Complex (vRNP) of Lymphocytic Choriomeningitis Arenaviruses (LCMV): LCMV Primary Screen - GLuc reporter signal (AID 1347086); conditions: LCMV minigenome vRNP cell assay, Gaussia luciferase reporter; series mostly up to 57.5 µM; activity change, negative = inhibition: at the top concentration; further: nearly all actives have a fitted effect of over 70% in size
Sequence (P09992 whole entry, looked up): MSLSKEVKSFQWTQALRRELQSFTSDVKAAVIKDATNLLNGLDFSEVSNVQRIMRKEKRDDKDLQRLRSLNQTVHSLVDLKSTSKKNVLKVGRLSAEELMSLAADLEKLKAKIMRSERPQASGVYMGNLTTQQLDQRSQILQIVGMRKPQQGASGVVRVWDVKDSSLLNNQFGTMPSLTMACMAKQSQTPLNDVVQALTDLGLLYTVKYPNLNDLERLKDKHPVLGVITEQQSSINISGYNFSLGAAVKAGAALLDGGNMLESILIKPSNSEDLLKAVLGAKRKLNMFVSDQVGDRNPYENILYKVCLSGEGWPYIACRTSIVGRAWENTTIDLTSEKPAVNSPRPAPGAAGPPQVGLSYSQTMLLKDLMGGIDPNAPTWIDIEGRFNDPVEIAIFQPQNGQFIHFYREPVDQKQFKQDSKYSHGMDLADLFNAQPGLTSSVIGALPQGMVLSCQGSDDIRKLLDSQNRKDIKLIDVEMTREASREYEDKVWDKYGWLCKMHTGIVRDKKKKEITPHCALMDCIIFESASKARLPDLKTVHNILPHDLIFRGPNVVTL
On the % scale 0 is the no-effect control and ±100 the full control effect; potency means the concentration at half of the fitted maximal effect.

Structure (SMILES) | activity change, negative = inhibition | Potency
CC1(C)C[C@@H](O)[C@]2(C)CC[C@]3(C)C(=CCC4[C@@]5(C)CC[C@H](O)[C@](C)(CO)C5CC[C@]43C)[C@@H]2C1 (stereo partly specified) | 9.55% | –
COc1cc2c(cc1OC)-c1cc3ccc4c(c3c[n+]1CC2)OCO4 | -18.6% | –
COc1ccc2ccc(=O)oc2c1CC(=O)C(C)C | 8.94% | –
Cn1c2ccccc2c2c3c(c4c5ccccc5n(CCC#N)c4c21)CNC3=O | – | 6.11 µM (active)
COc1ccc(-c2cc(=O)c3ccc(O)cc3o2)cc1 | 4.26% | –
COc1cc(C/C=C\c2ccccc2)c(OC)cc1O | 5.65% | –
CCCCN(CCCC)CC(O)c1cc(Cl)cc2c1-c1ccc(Cl)cc1C2=Cc1ccc(Cl)cc1 (stereo unspecified) | 0.87% | –
CC(C)(O)CC[C@H](OC(=O)c1ccccc1)[C@](C)(O)[C@H]1CC[C@@]2(O)C3=CC(=O)[C@@H]4C[C@@H](O)[C@H](O)C[C@]4(C)C3CC[C@]12C (stereo partly specified) | 4.18% | –
N#CC(=Cc1ccc(O)c(O)c1)C(=O)NCc1ccccc1 | 0.301% | –
O=C[C@H](O)[C@@H](O)[C@H](O[C@H]1O[C@H](CO)[C@@H](O[C@H]2O[C@H](CO)[C@@H](O)[C@H](O)[C@H]2O)[C@H](O)[C@H]1O)[C@H](O)CO | 6.09% | –
CC(C)(OC1OC(CO)C(O)C(O)C1O)[C@H]1Oc2ccc3ccc(=O)oc3c2[C@H]1O (stereo partly specified) | -40% | –
CC1=CC2OC3CC4OC(=O)C=CC=CC(=O)OCCC(C)C(O)C(=O)OCC2(CC1)C4(C)C31CO1 (stereo unspecified) | -101% | –
CC1OC(OC2C(CO)OC(OCC3OC(OC(=O)[C@@]45CCC(C)(C)C[C@@H]4C4=CC[C@@H]6[C@@]7(C)CCC(OC8OCC(O)C(O)C8OC8OC(C)C(O)C(O)C8O)[C@@](C)(CO)C7CC[C@@]6(C)[C@]4(C)CC5)C(O)C(O)C3O)C(O)C2O)C(O)C(O)C1O (stereo partly specified) | 9.7% | –
C[C@H]1CC[C@@H]2[C@@H](C)[C@H]3C(C[C@H]4C5CC[C@H]6C[C@@H](O)CC[C@]6(C)C5CC[C@]34C)N2C1 (stereo partly specified) | 17.3% | –
CC(C)C(O)(C(=O)OC[C@@H]1CC[N+]2([O-])CCCC12)C(C)O (stereo partly specified) | 17.9% | –
COc1ccc(-c2coc3cc(OC)ccc3c2=O)cc1 | 16.5% | –
COc1cc(CCC(C)=O)ccc1O | 7.78% [at 115 µM] | –
CCCSSCCC | 9.51% [at 115 µM] | –
CC1(C)OC1COc1c2occc2cc2ccc(=O)oc12 (stereo unspecified) | 12.3% | –
CCC[C@H]1C[C@H](C(=O)N[C@@H]([C@@H]2O[C@@H](SC)[C@@H](O)[C@@H](O)[C@@H]2O)[C@H](C)Cl)N(C)C1 | 13.6% | –
CC(C)c1cc(C(=O)N2Cc3ccc(CN4CCN(C)CC4)cc3C2)c(O)cc1O | – | 0.485 µM (active)
